# Test results published in PubChem BioAssay (NCATS).
# Values joined by “and” are separate entries in the source; they are usually repeats but may differ in a detail not shown here. Equal values may be shown once. Results filed as inconclusive are left out.
# Assay: qHTS Assay for Lipid Storage Modulators (AID 1519)
# Conditions: Drosophila S3 cells, BODIPY lipid droplet/cell ratio, laser cytometry; measured here: lipid channel max response; cells loaded with oleic acid
# Outline: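 Cells seeded at 5,000 per well were treated with compounds over a concentration series and loaded with oleic acid (400 uM, as added). Lipid droplet fluorescence (488 nm excitation, 500-530 nm channel) was read by laser-scanning cytometry and normalized to 20 uM Triacsin C.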
row,SMILES,max response
1,CCCOc1cc(N)ccc1C(=O)OCCN(CC)CC,-6.99%
2,O=C(NCCNCC(O)COc1ccc(O)cc1)N1CCOCC1 (stereo not given),-30.3%
3,Cc1ncc(C[n+]2csc(CCO)c2C)c(N)n1,7.5%
4,Nc1ccc(N=Nc2ccccc2)c(N)n1,-21.4% and 16.6%
5,O=C(O)Cc1cc(I)c(Oc2ccc(O)c(I)c2)c(I)c1,0.793%
6,CC(=O)Nc1ccc(OC(=O)c2ccccc2O)cc1,24.9%
7,CC1CCC(NC(=O)N(CCCl)N=O)CC1 (stereo not given),12.2%
8,Cc1cccc(C)c1NC(=O)C1CCCCN1C (stereo not given),29.6%
9,CC(=O)Oc1cccc(C(=O)O)c1OC(C)=O,12%
10,O=C(CCCCCCCCCCCCC1CCCC1)Nc1ccc(S(=O)(=O)c2ccc(NC(=O)CCCCCCCCCCCCC3CCCC3)cc2)cc1,25.4%
11,CN1CCc2c(c3ccccc3n2Cc2ccccc2)C1,1.48%
12,CCSc1ccc2c(c1)N(CCCN1CCN(C)CC1)c1ccccc1S2,-23.8%
13,N#Cc1ccc2c(c1)N(CCCN1CCC(O)CC1)c1ccccc1S2,8.33%
14,CC1(C)S[C@@H]2[C@H](NC(=O)C3(N)CCCCC3)C(=O)N2[C@H]1C(=O)O,9.76%
15,CC(=O)Oc1cccc2c1C(=O)c1c(OC(C)=O)cc(C(=O)O)cc1C2=O,41.9%
16,CC1CCCC(C)N1NC(=O)c1ccc(Cl)c(S(N)(=O)=O)c1 (stereo not given),23.6%
17,CC(C)c1nc(N(C)S(C)(=O)=O)nc(-c2ccc(F)cc2)c1/C=C/C(O)CC(O)CC(=O)O (stereo not given),9.26%
18,O=C1c2ccccc2C(=O)c2c1ccc(O)c2O,20.3%
19,CNC(=O)c1c(I)c(C(=O)NCC(=O)Nc2c(I)c(C(=O)O)c(I)c(C(=O)NCCO)c2I)c(I)c(N(C)C(C)=O)c1I,-10.2%
20,O=C(O)CCC(=O)c1ccc(-c2ccccc2)cc1,-2.43%
21,O=C1NCCN1c1ncc([N+](=O)[O-])s1,-3.74%
22,CN1C(=O)OC(C)(C)C1=O,10.6%
23,C=CC(C)(O)CC/C=C(\C)CCC=C(C)C (stereo not given),8.64%
24,NCC(O)CC(=O)O (stereo not given),22.3%
25,N[C@H](CC(=O)O)C(=O)O,-12.9%
26,CCCc1nc(C(C)(C)O)c(C(=O)OCc2oc(=O)oc2C)n1Cc1ccc(-c2ccccc2-c2nn[nH]n2)cc1,29.3%
27,COc1cc(S(C)=O)ccc1-c1nc2ncccc2[nH]1 (stereo not given),-18.4%
28,CC[C@H]1OC(=O)[C@H](C)[C@@H](O[C@H]2C[C@@](C)(OC)[C@@H](O)[C@H](C)O2)C(C)[C@@H](O[C@@H]2O[C@H](C)C[C@H](N(C)C)[C@@H]2O)[C@](C)(OC)C[C@@H](C)C(=O)[C@H](C)[C@@H](O)[C@]1(C)O (stereo not given in full),18.8%
29,CC(=O)[C@H]1CC[C@H]2[C@@H]3C=CC4=CC(=O)CC[C@@]4(C)[C@H]3CC[C@]12C,-17%
30,CC(=O)N=c1sc(S(N)(=O)=O)nn1C,-12.6% and 4.84%
